Calb FLC: affects C. albicans growth with fluconazole. C. albicans CaCi-2 (fluconazole-resistant clinical isolate) + fluconazole, Alamar Blue growth, 48 h. growth inhibition, % (no concentration beside the values). actives 0.57% (n = 300,000). AID 1979;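 active = growth inhibition above about 58% in most replicates, limit read from the data, passing the limit was not always enough; inconclusive = exactly half the replicates above a set limit; inactive = most replicates below a set limit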;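 note: all wells also contain fluconazole at 8 µg/ml as a sub-toxic cotreatment; 0% = median of DMSO wells and 100% = median of geldanamycin control wells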
CSC inhib: blocks cancer stem cells | AID 2717 | inhibition, % at 7.5 µM | cancer stem cell-like cells viability, luminescence | actives 1.1% (n = 300,000); in the data active = inhibition above about 75%; inconclusive = no clear call, values can overlap the other calls; tested in HMLE shEcad cells
MPTP inh: blocks calcium-induced mitochondrial swelling; isolated mouse mitochondria, Ca2+ swelling absorbance, 30 min; inhibition, % at 10 µM; actives 1.4% (n = 360,000); AID 602449;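 active = inhibition of 50% or more, scaled per plate between neutral and stimulator controls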;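 note: 0% = DMSO wells given calcium and 100% = 1 mM EGTA wells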
Beta cell apopt: beta cell apoptosis inhibition; INS-1E cytokine-induced death, ATP luminescence, 48 h; percent of positive-control rescue, neutral wells zero; protection from apoptosis, % (test concentration not listed); actives 0.8% (n = 300,000); AID 435005;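 active = Every replicate reaches about 75%, or at least half do and their mean reaches it too, limit read from the data; inconclusive = At least half of replicates reach the limit but their mean does not; inactive = Under half of replicates reach the limit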;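 note: 0% = cytokine-treated negative control wells and 100% = positive control rescue; higher means more ATP so stronger rescue from cytokine killing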
Mdm2-MdmX inh: human Mdm2/MdmX binding inhibition; O15151+Q00987; SaOS-2 split-luciferase Mdm2/MdmX complementation, luminescence; actives 3% (n = 330,000); inhibition, % at 8 µM;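 active = inhibition of at least 50% at 8 µM in the primary screen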
Target sequence (O15151 whole entry, looked up): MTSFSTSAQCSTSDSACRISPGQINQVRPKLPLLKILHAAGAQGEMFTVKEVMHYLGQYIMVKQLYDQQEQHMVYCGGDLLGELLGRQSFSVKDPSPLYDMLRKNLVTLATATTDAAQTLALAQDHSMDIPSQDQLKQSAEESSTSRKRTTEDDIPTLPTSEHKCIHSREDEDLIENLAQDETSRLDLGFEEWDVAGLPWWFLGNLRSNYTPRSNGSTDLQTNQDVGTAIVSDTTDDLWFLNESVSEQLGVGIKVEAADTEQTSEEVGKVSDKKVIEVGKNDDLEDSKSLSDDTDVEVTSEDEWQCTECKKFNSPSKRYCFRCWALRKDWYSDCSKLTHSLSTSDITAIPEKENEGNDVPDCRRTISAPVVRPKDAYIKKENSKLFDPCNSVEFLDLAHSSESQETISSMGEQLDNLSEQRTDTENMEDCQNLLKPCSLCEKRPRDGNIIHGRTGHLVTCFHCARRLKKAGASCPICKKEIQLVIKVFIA
Target sequence (Q00987 whole entry, looked up): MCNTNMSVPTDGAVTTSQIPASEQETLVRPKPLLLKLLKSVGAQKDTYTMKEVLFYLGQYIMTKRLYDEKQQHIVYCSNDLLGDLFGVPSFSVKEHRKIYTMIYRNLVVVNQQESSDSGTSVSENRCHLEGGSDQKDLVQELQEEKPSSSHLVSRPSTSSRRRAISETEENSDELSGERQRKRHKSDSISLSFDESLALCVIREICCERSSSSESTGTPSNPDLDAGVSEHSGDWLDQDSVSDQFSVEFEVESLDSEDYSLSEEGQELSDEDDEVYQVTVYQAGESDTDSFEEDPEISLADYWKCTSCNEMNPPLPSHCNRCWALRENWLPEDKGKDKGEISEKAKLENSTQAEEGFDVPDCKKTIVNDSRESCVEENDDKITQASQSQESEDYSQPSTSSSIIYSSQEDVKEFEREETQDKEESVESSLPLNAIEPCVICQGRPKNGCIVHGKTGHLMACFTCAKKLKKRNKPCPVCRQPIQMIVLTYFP
Mdm2-MdmX conf: human Mdm2/MdmX binding inhibition, confirmed. shares compounds with Mdm2-MdmX inh. luminescent assay. inhibition, % at 8 µM. actives 55% (n = 10,000); in the data active = inhibition above about 40%
Full FLuc ctr: inhibits full-length luciferase, flagging false Mdm2/MdmX hits; shares compounds with Mdm2-MdmX inh; SaOS-2 full-length luciferase counterscreen, luminescence; inhibition, % at 8 µM; actives 77% (n = 6,200); AID 504607;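 active = mean inhibition at 8 µM reaching about 37%, which flags the compound as non-specific, limit read from the data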;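 note: p53-null SaOS-2 cells with luciferase driven by a doxycycline-inducible promoter; compound on cells about two nights before reading with doxycycline added after day one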
* marks the source's active call; other numbers are inactive results; ? = inconclusive; nt = no result given. Compounds with a hit are over-represented: about 4.8% of the library has one in this group of screens.

SMILES	Calb FLC	CSC inhib	MPTP inh	Beta cell apopt	Mdm2-MdmX inh	Mdm2-MdmX conf	Full FLuc ctr
Cc1ccccc1-n1nnnc1Sc1nnnn1-c1ccccc1	nt	18.6	-1.7	60.5	98.0*	82.8*	54.1*
O=C1[C@@H](Oc2ccccc2)[C@@H](c2cnc3ccccc3c2)N1c1ccccc1	nt	nt	-1.3	nt	52.8*	54.1*	56.4*
COc1ccccc1N1CCN(C(=O)c2sc3ncnc(N4CCN(c5ccccn5)CC4)c3c2C)CC1	-15.4	nt	-0.9	-1.9	56.0*	48.0*	87.6*
CC(C)NC(=O)C1(C)CSCC(=O)N1CCCn1ccnc1 (configuration not stated)	nt	nt	-0.2	nt	nt	nt	nt
Cc1cccc(NC(=O)c2c([N+](=O)[O-])c(C(C)(C)C)nn2C)c1	5.9	-9.8	3.0	7.7	-21.6	nt	nt
CC(Oc1ccccc1)C(=O)Nc1ccc(NC(=O)c2ccccc2)cc1 (configuration not stated)	-0.5	1.0	2.0	-2.1	66.4*	37.3	52.1*
CC(=O)N1c2c(cc(Br)cc2S(=O)(=O)N2CCN(c3ccccc3F)CC2)CC1C (configuration not stated)	7.1	20.6	-0.8	-2.7	18.5	nt	nt
CCOCCc1nn2c(=O)cc(CSCC(=O)Nc3ccccc3)nc2s1	-8.3	3.0	-0.7	1.8	0.2	nt	nt
CCN(CC)c1ccc(NC(=O)c2ccc(=O)[nH]c2)cc1S(=O)(=O)Nc1ccccc1OC	12.7	46.1	-4.1	16.0	50.1*	56.0*	54.4*
CC(C)NC(=O)C1C(c2ccccc2)=Nc2ccccc2N1C(=O)c1ccc(C(F)(F)F)cc1 (configuration not stated)	nt	nt	-0.9	nt	nt	nt	nt
CC(C)(C)C1CCC(CN2C(Nc3ccccc3)=NC[C@@H]2Cc2ccccc2)CC1 (some centres not stated)	nt	106.7*	5.9	23.5	100.5*	39.9	47.2*
COc1ccc(/C=C/C(=O)c2ccc([N+](=O)[O-])o2)cc1	-1.2	?	0.5	126.7*	100.3*	68.4*	42.2*
OC(CNCc1ccco1)Cn1c2ccccc2c2ccccc21 (configuration not stated)	21.8	10.8	-2.6	-2.3	23.3	nt	nt
COc1ccc(OC)c(S(=O)(=O)N2CCCC(C(=O)NCc3cccnc3)C2)c1 (configuration not stated)	-4.4	-6.4	0.3	-7.1	-5.1	nt	nt
Cc1cccc(C2c3[nH]c4ccccc4c3CCN2C(=O)c2ccc(=O)[nH]c2)n1 (configuration not stated)	26.9	3.4	-3.3	-6.5	-2.9	nt	nt
C=CCCC(=O)N1C[C@H]2CON(C)[C@H]2C[C@H]1c1ccc(N2CCCCC2)cc1	nt	nt	1.4	nt	nt	nt	nt
CCS(=O)(=O)c1ncc(Cl)c(C(=O)Nc2ccc(S(=O)(=O)N3CCCC(C)C3)cc2)n1 (configuration not stated)	-0.2	118.1*	-2.5	105.5*	99.3*	99.2*	51.2*
N#Cc1cc(O)c(-n2nnc3ccccc32)cc1C#N	17.3	-1.5	0.1	nt	16.2	nt	nt
C[C@@H]1CN([C@H](C)CO)C(=O)c2cccc(NC(=O)Nc3ccc(C(F)(F)F)cc3)c2O[C@H]1CN(C)S(=O)(=O)c1cccs1	nt	nt	2.3	3.9	56.5*	40.8*	73.0*
Cc1cccc(C)c1NC(=O)C1(C)CSCC(=O)N1C1CCN(Cc2ccccc2)CC1 (configuration not stated)	nt	nt	1.1	nt	nt	nt	nt
C/C(=N\NC(=O)CNC(=O)c1ccccc1F)c1ccco1	-1.2	-13.4	-0.9	-5.6	12.0	nt	nt
CN(C)c1cc(Nc2ccc(O)cc2)c([N+](=O)[O-])c2nonc12	-5.7	11.1	0.2	-3.2	-2.9	nt	nt
COc1cc2c(cc1OC)C(c1cc(Br)ccc1F)N(C(=O)CCl)CC2 (configuration not stated)	-3.3	42.1	0.6	7.3	100.3*	73.0*	55.5*
Cc1c(C(=O)NCCCN2CCCC2=O)oc2ccc(S(=O)(=O)N3CCOCC3)cc12	nt	-13.1	-1.9	-6.0	1.4	nt	nt
Cc1ccc(N2C(=O)N3[C@H](c4ccc(Cl)cc4)[C@@H]4C(=O)N(C5CCCCC5)C(=O)[C@@H]4[C@]3(Cc3ccccc3)C2=O)cc1	4.4	-4.8	3.1	-0.4	21.8	nt	nt
SMILES	Calb FLC	CSC inhib	MPTP inh	Beta cell apopt	Mdm2-MdmX inh	Mdm2-MdmX conf	Full FLuc ctr
Cc1ccc(CS(=O)(=O)c2ncc(Cl)c(C(=O)Nc3nnc(C(C)C)s3)n2)cc1	-4.0	110.9*	-1.1	-7.4	96.4*	38.0	0.2
COc1c(N)c2c(c([N+](=O)[O-])c1OC)C(=O)OC2	nt	nt	0.3	nt	nt	nt	nt
CCOC(=O)C1(C)CCCN(C(=O)c2ccc(F)cc2Cl)C1 (configuration not stated)	nt	nt	0.6	nt	nt	nt	nt
CCCNC(=O)C1(C)CCCN(C(=O)c2cc(C)nn2C(C)(C)C)C1 (configuration not stated)	nt	nt	0.8	nt	nt	nt	nt
Cc1noc(C)c1COc1ccc(C(=O)Nc2ccccc2)cc1	20.4	-8.4	-1.4	-1.0	-1.8	nt	nt
COc1ccccc1Nc1nc(N)nc(CCl)n1	-15.9	-6.0	1.5	-12.3	71.8*	68.5*	54.4*
CCOC(=O)C1=C(c2ccccc2)NC(=O)NC1c1ccc(O)c(Cl)c1 (configuration not stated)	-1.0	7.8	0.0	nt	93.5*	55.9*	30.5
CCN(C(=O)C(C)N1C(=O)/C(=C/c2ccco2)SC1=S)C1CCS(=O)(=O)C1 (configuration not stated)	-2.4	28.1	-0.5	-16.8	54.8*	1.9	nt
c1ccc(COc2cccc(CNCc3cccnc3)c2)cc1	-9.4	3.1	0.9	nt	-28.1	nt	nt
CC1Oc2cc3oc4c(O)c5c(cc4c(=O)c3c(O)c2C1(C)C)C=CC(C)(C)O5 (configuration not stated)	-3.6	-6.8	nt	2.0	17.5	nt	nt
CCN(CCNC(=O)C1CCN(Cc2nc(-c3cccc(Cl)c3)oc2C)CC1)c1ccccc1	-22.6	22.0	-3.0	39.0	51.6*	50.8*	60.6*
COc1ccccc1NC(=O)Nc1nc(CC(=O)N2CCN(c3ccc(F)cc3)CC2)cs1	-1.0	5.3	0.6	nt	70.1*	40.0*	82.6*
Nc1ccc(C(=O)NNC(=O)C2COc3ccccc3O2)cc1[N+](=O)[O-] (configuration not stated)	-5.1	-8.9	-1.3	-3.8	3.1	nt	nt
CCC(=O)NC(c1ccc(OC)cc1)c1cc(Cl)c2cccnc2c1O (configuration not stated)	103.6*	119.4*	-1.4	96.4*	79.3*	80.7*	25.5
CC(C)(C)c1ccc(/C=N/NC(=O)Cc2c[nH]c3ccccc23)cc1	3.3	72.3	7.8	-1.9	54.7*	-32.4	nt
O=C(CCCN1C(=O)/C(=C/c2ccccc2OC(F)F)SC1=S)Nc1cccnc1	nt	-13.2	0.2	-4.3	84.9*	58.7*	22.0
Cc1cc(C(=O)COC(=O)c2ccccc2Br)c(C)n1CC1CCCO1 (configuration not stated)	-2.6	-16.6	1.4	9.2	90.9*	93.2*	38.6*
CN1CCC(N(CCc2ccccc2)C(=O)CCC(=O)O)CC1	6.8	-17.9	1.0	-9.7	-9.1	nt	nt
Cc1ccc2c(c1)C(=O)C(=O)N2Cc1ccc(Cl)cc1	nt	40.0	-0.9	-2.6	67.7*	23.6	nt

Bioassay records as filed in PubChem.
